Laboratory results taken from publication PMC4336329 (PLoS ONE, 2015).
The whole screen tested about 310,000 compounds, of which about 14,000 (4.5%) showed an effect of 50% or more. The effect is printed as a negative number. Many of the other results were omitted from the sample, so strong results are more common in it than they were.

These molecules were tested against human ether-à-go-go-related gene (hERG) potassium channel (human, UniProt Q12809) (assay: primary screen, population patch clamp on CHO cells stably expressing hERG; higher = less effect of the substance).
Sequence of human ether-à-go-go-related gene (hERG) potassium channel (Q12809 whole entry, looked up): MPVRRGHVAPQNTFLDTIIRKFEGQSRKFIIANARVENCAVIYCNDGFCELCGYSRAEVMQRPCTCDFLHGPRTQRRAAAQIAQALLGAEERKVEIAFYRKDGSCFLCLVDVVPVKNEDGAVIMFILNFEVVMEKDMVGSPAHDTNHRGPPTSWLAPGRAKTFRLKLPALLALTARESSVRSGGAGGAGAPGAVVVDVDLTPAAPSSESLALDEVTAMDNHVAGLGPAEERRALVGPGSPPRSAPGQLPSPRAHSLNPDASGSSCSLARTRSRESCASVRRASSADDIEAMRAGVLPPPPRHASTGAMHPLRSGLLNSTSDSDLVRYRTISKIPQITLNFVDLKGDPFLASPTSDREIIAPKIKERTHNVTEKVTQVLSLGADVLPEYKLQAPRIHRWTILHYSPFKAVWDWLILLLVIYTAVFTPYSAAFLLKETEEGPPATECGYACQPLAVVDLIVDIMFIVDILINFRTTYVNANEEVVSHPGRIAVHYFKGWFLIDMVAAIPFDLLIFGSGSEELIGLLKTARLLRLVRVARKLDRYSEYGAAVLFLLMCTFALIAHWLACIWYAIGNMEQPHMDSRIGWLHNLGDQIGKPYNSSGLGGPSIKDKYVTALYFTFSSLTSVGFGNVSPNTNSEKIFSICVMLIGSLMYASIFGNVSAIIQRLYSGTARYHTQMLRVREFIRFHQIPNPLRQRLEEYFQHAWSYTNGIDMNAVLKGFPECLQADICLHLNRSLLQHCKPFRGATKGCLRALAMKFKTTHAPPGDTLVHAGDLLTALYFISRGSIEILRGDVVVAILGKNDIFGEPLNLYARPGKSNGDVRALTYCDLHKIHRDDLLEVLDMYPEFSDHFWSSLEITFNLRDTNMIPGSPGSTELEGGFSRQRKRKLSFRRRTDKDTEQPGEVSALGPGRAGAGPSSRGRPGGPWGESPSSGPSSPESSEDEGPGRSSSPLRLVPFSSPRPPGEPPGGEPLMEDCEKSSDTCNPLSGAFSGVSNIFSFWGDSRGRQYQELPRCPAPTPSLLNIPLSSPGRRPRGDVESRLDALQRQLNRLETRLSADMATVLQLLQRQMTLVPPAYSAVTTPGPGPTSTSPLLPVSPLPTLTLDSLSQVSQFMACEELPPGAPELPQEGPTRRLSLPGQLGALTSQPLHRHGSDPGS
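Note: peak tail current of the secondary pulse compared with the same well before compound.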

Compound	hERG current change (%, negative = inhibition) at 10uM [%]
CC(C)(C)C(=O)N1CCN(c2ncccc2C(F)(F)F)CC1	1.88
COc1ccc(/C(O)=C2/C(=O)C(=O)N(CCCN3CCOCC3)C2c2ccc(C(C)C)cc2)cc1 (centres unmarked)	24.6
COc1ccc(-c2[nH]ncc2CN2CCN(C(=O)c3cccs3)CC2)c(F)c1	-21.5
O=C(NCCc1csc(-c2cccnc2)n1)c1cccs1	-5.91
O=C(CSc1nc(=O)n2ccccc2n1)NCc1ccc2c(c1)OCO2	-37.8
CCOC(=O)C1(Cc2cccc(F)c2)CCN(Cc2cnn(CC)c2)CC1	-32.2
CC(C)Nc1ccc(Nc2ccnc3cc4ccccc4cc23)cc1	-72.7
O=C(NCc1ccc(F)cc1)c1ccccc1OCc1ccccc1	-8.06
COCc1ccc(C(=O)N2CCCC(Nc3ccc(C(C)C)cc3)C2)o1 (centres unmarked)	-0.274
CN(C)CCCN(C(=O)COc1ccccc1)c1nc2ccc(F)cc2s1.Cl	-68
Cc1cc(OCC(=O)OCC(=O)NC2CCCCC2C)ccc1Cl (centres unmarked)	0.466
Cc1cccc(N2CCN(C(=O)c3cc4c(=O)[nH]c5ccccc5c4n3C)CC2)c1C	14.6
O=C(CN1CCCCC1)Nc1ccc(S(=O)(=O)N2CCCCCC2)cc1	-35.5
O=C(COc1cccc2cccnc12)NNC(=S)Nc1ccccc1	-25.8
CC1(/[N+]([O-])=C/c2cccc(Cl)c2)CCCCC1=O (centres unmarked)	4.74
O=C(NCCSCc1ccccc1)c1ccc(C2SCC(=O)N2Cc2ccccc2)cc1 (centres unmarked)	-8.07
Cc1cc(N2CCOCC2)nc2ccc(NC(=S)NCc3ccc4c(c3)OCO4)cc12	-68.5
O=S1(=O)CCN=C2SC3=C(CCCC3)N21	1.25
COc1ccc(C2NC(=O)C(C#N)=C(S)N2c2ccc(C)cc2)cc1OC (centres unmarked)	18.2

Compound	hERG current change (%, negative = inhibition) at 10uM [%]
O=C(NCc1ccccc1F)C(=O)NCC1OCCCN1S(=O)(=O)c1cccs1 (centres unmarked)	9.19
CC(=O)N1CCOc2ccc(S(=O)(=O)N3CCC(C)CC3)cc21	6.53
Cc1cccc(-c2cc(C(=O)Nc3cccnc3)c3ccccc3n2)c1	-21.2
O=C(NCc1ccncc1)c1cccc(S(=O)(=O)Nc2ccc(SC(F)F)cc2)c1	-3.21
C[C@@]12C(=O)N(c3ccc(C(F)(F)F)cc3)C(=O)N1[C@@H]1c3ccccc3OC[C@@H]1[C@H]2c1ccccc1	20
COCCCC1CCN(Cc2nc(Cc3ccccc3Cl)no2)CC1	5.07
O=C(NN1CCOCC1)c1cc(-c2ccc(Cl)c(Cl)c2)nc2ccccc12	10.8
CN(C)CCCN(C(=O)COc1ccc(Cl)cc1)c1nc2c(F)cccc2s1.Cl	-67.1
Nc1nc(COC(=O)C2CC(=O)N(Cc3ccccc3)C2)nc(Nc2ccccc2)n1 (centres unmarked)	-51.9
O=C1C2CCCN2C(=O)N1CCCCN1CCN(c2ccccc2)CC1 (centres unmarked)	-21.6
CCOC(=O)C(NC(C)=O)C(=O)Nc1ccc(C)cc1C (centres unmarked)	15.7
Cc1ccc(-c2ccc(=O)n(CCC(=O)N3CCC4(CC3)OCCO4)n2)cc1	-64.5
COCCn1c(C)cc(C(=O)CSc2nnnn2C2CCCC2)c1C	-69
COc1ccc(CNS(=O)(=O)c2cc(-c3cc(C)no3)ccc2C(C)C)cc1	-14.9
COc1ccc(S(=O)(=O)NCc2ccco2)cc1-c1nnc2c3ccccc3c(C)nn12	-50.3
CCOc1ccc(-n2c(SCc3nc(-c4ccc(C)cc4)no3)nnc2-c2ccncc2)cc1	-73.2
CCOC(=O)C1CCN(Cc2ccc(OCc3ccccc3)c(OC)c2)CC1.O=C(O)C(=O)O	-19.3
O=C(Cc1ccccc1)N1CCN=C1SCc1ccc([N+](=O)[O-])cc1	-55.5
COc1ccc(S(=O)(=O)N/N=C(/C)c2ccncc2)cc1OC	-1.27

Compound	hERG current change (%, negative = inhibition) at 10uM [%]
CCN(CC)C(=O)C1CCN(CC2CC=CCC2)CC1 (centres unmarked)	-0.0716
Cn1c(=O)c2c(SCC(N)=O)nc(CC(C)(C)C)nc2n(C)c1=O	-10.5
O=C(CSc1nc(-c2ccccc2)cs1)Nc1cccc([N+](=O)[O-])c1	6.45
COc1ccc(N2C(=O)CSC2c2ccc([N+](=O)[O-])cc2)cc1 (centres unmarked)	-37.3
CCN(CC)S(=O)(=O)c1cc(C(=O)Nc2cc(C)[nH]n2)ccc1Cl	-10.3
c1ccc(-c2nc(N3CCN(c4ccccc4)CC3)nc(-n3ccnc3)n2)cc1	-2.66
CC(C)NC(=O)[C@H](CSCc1ccccc1)N1Cc2ccccc2C1=O	-40
COCCNS(=O)(=O)c1cc(-c2nn(C)c(=O)c3ccccc23)ccc1C	-28.9
Cc1ccc(NC(=O)CSc2nnc(-c3cccnc3)o2)c(C)c1	3.3
N#CC1(c2ccccc2)CCC(NCCc2ccccc2)CC1.O=C(O)C(=O)O (centres unmarked)	-69.5
CC1(C)CC(=O)c2c(O)c(-c3ccccc3)c(=O)n(-c3ccccc3)c2C1	-6.83
O=C(Nc1cccnc1)c1ccc([N+](=O)[O-])s1	-20.1
COc1ccc(OC)c(NS(=O)(=O)c2ccc(Br)s2)c1	-12.4
FC(F)(F)c1nc2ccccc2nc1N/N=C\c1ccccc1	12.3
CCO.CCn1c(COc2ccc3c(c2)OCO3)nnc1SCC(=O)O	-0.394
Cc1ccc2c(c1)C(C)CC(C)(C)N2C(=O)CN1CCN(C)CC1.O=C(O)C(=O)O (centres unmarked)	-23.6
COc1ccc(/C=N/NC(=O)CN(c2ccc(OC)cc2)S(=O)(=O)c2ccccc2)cc1	-7.15
CC1(C)C2CC=C(CN3CCC(O)CC3)C1C2 (centres unmarked)	-7.45
